Unmarked numbers belong to inactive results. No rule for the calls is given here.

The record followed here is PubChem BioAssay.

The target of the experiment is L-lactate dehydrogenase (Plasmodium falciparum (isolate CDC / Honduras)) (UniProt Q27743). Kind of experiment: PfLDH activity inhibition – cell lysate, 3D7 strain, counter-screen for P. falciparum growth inhibition project (AID 2304).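 Also: 0% = vehicle and 100% = reference inhibitor.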 The following applies: P. falciparum 3D7 crude extract, LDH APAD/NBT absorbance; at 2 µM; active compounds read high.
L-lactate dehydrogenase (Plasmodium falciparum (isolate CDC / Honduras)), sequence (Q27743 whole entry, looked up): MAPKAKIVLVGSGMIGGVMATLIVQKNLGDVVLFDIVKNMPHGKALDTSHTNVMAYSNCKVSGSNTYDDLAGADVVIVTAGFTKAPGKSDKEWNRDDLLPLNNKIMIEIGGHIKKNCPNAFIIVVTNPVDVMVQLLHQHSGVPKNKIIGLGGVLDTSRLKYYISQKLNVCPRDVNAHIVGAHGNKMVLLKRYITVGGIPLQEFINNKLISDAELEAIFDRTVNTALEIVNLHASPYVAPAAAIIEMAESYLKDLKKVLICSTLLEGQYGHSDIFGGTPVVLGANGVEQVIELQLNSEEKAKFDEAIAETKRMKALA
In the case of `CC[C@@H]([C@@H](Cc1cc2ccccc2s1)C(=O)N[C@@H](CCCCNC(=O)OCc1ccccc1)C(=O)Nc1ccccn1)N(O)C=O`, the inhibition was 6%. The result for `CC(C)(C)c1ccc(C(=O)N2CCC3(CC2)C(=O)N(CC(=O)NCC2CCCO2)CN3c2ccccc2)cc1` (stereo not given) reads 0%.

Take `NC(=O)c1cccc(CNC(=O)NC[C@H]2CN(Cc3ccc(Cl)c(Cl)c3)CCO2)c1`: the inhibition is 1%. Take `Cc1cc(Nc2cccc(Cl)c2)nc2ccc(NC(=O)c3ccc(=O)[nH]c3)cc12`: the inhibition is 4%.

Consider `COc1ccc(NC(=O)Nc2ccc(-c3cccc(-c4nc5c(C)cccc5[nH]4)c3)cc2)cc1`, for which the inhibition is 4%.

Take `CN(C)CCN(Cc1ccccc1-c1ccc(CNCCc2ccccc2)cc1)C(=O)NC1CCCCC1`: the inhibition is -1%.

For the compound `CN1CCC(N(Cc2ccc(-c3ccc(C(F)(F)F)cc3)nc2)C(=O)Cn2c(CCc3cccc(F)c3F)cc(=O)c3ccccc32)CC1`, the inhibition was 3%. With `CC(c1cccc(S(=O)(=O)NCc2cccc(C(F)(F)F)c2)c1)N1CCC(N2CCCCC2)CC1` (stereo not given), the inhibition was 2%. Regarding `CCCn1c(Sc2ccc(C#N)c([N+](=O)[O-])c2)nnc1-c1ccc(OC)cc1`, the inhibition is -2%. In the case of `CCOC(=O)C(C(C)=O)C(c1ccccc1)C(C(C)=O)C(=O)OCC` (stereo not given), the inhibition is 2%. For the compound `FC(F)(F)c1ccc2nc(-c3cccc(-c4ccc(CNCCc5ccncc5)cc4)c3)[nH]c2c1`, the inhibition is -1%.

With `CC(C)c1nc(N2CCN(C(=S)NCc3ccccc3)CC2)c(C#N)c2c1COC(C)(C)C2`, the inhibition is 6%. In the case of `O=C(NCCc1ccc(Cl)c(Cl)c1)[C@@H]1CCCN1C(=O)c1ccc(O)c(-c2ccc(Cl)c(Cl)c2)c1`, the inhibition is -2%.

On to `NCC1CCCN1Cc1cccc(-c2ccc(-c3nc4ccc(C(F)(F)F)cc4[nH]3)s2)c1` (stereo not given), for which the inhibition was -3%. For the compound `CN(CCCNc1ccc(C(=O)Nc2ccc(C(F)(F)F)cc2)cc1[N+](=O)[O-])Cc1ccccc1`, the inhibition was -9%. As for `Cc1ccc(-c2cc(C(=O)Nc3ccc(S(=O)(=O)N4CCCCC4C)cc3)[nH]n2)c(O)c1` (stereo not given), the inhibition was 0%. For the compound `COc1ccccc1-c1cccc(Nc2c(Nc3ccc(Cl)cc3)c(=O)c2=O)c1`, the inhibition was 0%. Under `O=C(Nc1cccnc1)c1cc(-c2cc(Cl)ccc2O)n[nH]1` stands 6%; under `Cc1ccc(NC(=O)c2ccc(CN3CCCN(CC4CCCCC4)CC3)cc2)cc1C`, 3%. Consider `Cc1cc(N2CCN(C(=O)OC(C)(C)C)CC2)ccc1N`, for which the inhibition was -2%.

In the case of `O=C1CSc2ccc(CNC3CCN(CCc4c(F)cnc5ccc(F)cc45)CC3)nc2N1`, the inhibition is 1%.

Consider `CCN(CC)CCOc1c(Cl)cc(Cl)cc1CNCCCNc1cc(=O)c2ccccc2[nH]1`, for which the inhibition was -1%.

`Cc1cc(NC(=O)NCCN2CCC(NS(=O)(=O)c3ccc(Br)cc3)C2)c2ccccc2n1` (stereo not given): the inhibition is 0%.

In the case of `Cc1cc(N[C@@H](Cc2ccccc2)C(=O)Nc2ccccc2)nc(NCCc2cccnc2)n1`, the inhibition was -3%. Regarding `COc1ccc(C2CCN(CCCNC(=O)c3ccc(NC(=O)c4ccc(Cl)cc4)cc3)CC2)c(OC)c1`, the inhibition is 3%. The result for `COc1ccccc1CCNc1nc(C)cc(N[C@@H](Cc2ccccc2)C(=O)NCCCOC(C)C)n1` reads -1%. For the compound `Cc1ccccc1C(O)CNc1ccnc(Nc2cccc(C#N)c2)n1` (stereo not given), the inhibition was 0%.

`COc1cc2nc(Nc3ccc(C)cc3)nc(Nc3ccc(C)cc3)c2cc1OC`: the inhibition is -1%. In the case of `CC(CCCCC(=O)Nc1ccc(CC(C)NCCc2cccc(Cl)c2)cc1)NCCc1cccc(Cl)c1` (stereo not given), the inhibition is -1%.

Take `CCc1cn2c3c(cc(C(=O)N[C@@H](Cc4ccccc4)[C@H](O)CN[C@@H](C)CC)cc13)N(C)S(=O)(=O)CC2`: the inhibition is -2%. Turning to `CCOc1ccc(NC(=O)c2ccc(CN3CCCN(Cc4cccc(O)c4)CC3)cc2)cc1`, the inhibition was 0%. As to `Cc1cccc2[nH]c(-c3ccc(-c4ccc(CN5CCC(C(N)=O)CC5)cc4)s3)nc12`, the inhibition was 8%. `CN(Cc1cc(C(F)(F)F)cc(C(F)(F)F)c1)C(=O)C(Cc1ccc(F)cc1)C1CCCNC1` (stereo not given): the inhibition was 4%.

Consider `Cc1cccc2[nH]c(-c3cccc(-c4cccc(NC(=O)c5ccncc5)c4)c3)nc12`, for which the inhibition was -3%. Consider `Oc1c(Cl)cc(-c2ccccc2)cc1CNC1CCCCC1`, for which the inhibition was -5%.

Turning to `NC(N)=Nc1nc(-c2cccc(NC(=O)NCc3ccc(OC(F)(F)F)cc3)c2)cs1`, the inhibition is 4%. Under `C=CCc1cccc(CN2CCC(c3cc(=O)[nH]c(-c4ccccn4)n3)CC2)c1O` stands -2%; under `O=C(NCc1cccc(Cl)c1)c1ccc(CNC2CCN(Cc3ccccc3)CC2)cc1`, 5%; under `CS(=O)(=O)N(c1ccc(F)cc1)c1cc(C(=O)N[C@@H](Cc2ccccc2)[C@H](O)CNCc2cccc(C(F)(F)F)c2)cc(N2CCCC2=O)c1`, -1%. Regarding `Cc1ccc(S(=O)(=O)c2nc(S(=O)(=O)c3ccccc3)sc2NCC2CCCO2)cc1` (stereo not given), the inhibition is 0%.
